SMILES strings stand for the structures. About 83,000 compounds went through this panel and 20% of them were active in at least one assay; those are over-represented in the sample as a whole.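 Negative percent growth values reflect cell death: -40 means 40% of the cells present at the start died, and -100 means all died.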 Unmarked numbers belong to inactive results. Calls of active or inactive are those of the source. The calls were made as follows: active = growth percent below 10; inactive = the rest.

The record followed here is PubChem BioAssay (NCI).

Among the test systems are SR leukemia; RPMI-8226 leukemia; OVCAR-8 ovarian; OVCAR-5 ovarian; OVCAR-4 ovarian; SK-OV-3 ovarian; IGROV1 ovarian; OVCAR-3 ovarian; HS 578T breast; NCI/ADR-RES ovarian.
Common to all, as to test: NCI-60 one-dose screen, 48 h (100 = growth as untreated, 0 = no growth, -100 = all killed)
Holding throughout (details): 10 µM unless noted

On to `COc1ccc(C/C(C)=C(/c2ccc(OCCN3CCCCCC3)cc2)c2ccc(OC(=O)NCc3ccccc3)cc2)cc1`, for which the growth in the assay with SR leukemia is -43.2% (active); with RPMI-8226 leukemia it was 52.8%; in the assay on OVCAR-8 ovarian, 92.4%; in the assay with OVCAR-5 ovarian, 91.5%; in the assay on OVCAR-4 ovarian, 76%; in the assay on SK-OV-3 ovarian, 95.3%. Also, the growth with IGROV1 ovarian was 93%; in the assay on OVCAR-3 ovarian it was 75.1%; in the assay with HS 578T breast, 75%; in the assay on NCI/ADR-RES ovarian, 86.8%.
`Cc1ccc(-c2nc(C(Cl)Cl)nc3cc(C)nn23)cc1`: the growth in the assay on SR leukemia was 9.7% (active); with RPMI-8226 leukemia it was 33.4%; in the assay with OVCAR-8 ovarian, 14.7%; in the assay on OVCAR-5 ovarian it was 2.16% (active); with OVCAR-4 ovarian, -21.5% (active); with SK-OV-3 ovarian, -12.7% (active). In addition, the growth with IGROV1 ovarian is 6.31% (active); in the assay on OVCAR-3 ovarian it was -24.3% (active); in the assay with HS 578T breast it was -11.4% (active); with NCI/ADR-RES ovarian, 6.39% (active).
Consider `CC(C)CCC[C@@H](C)C1CCC2C3CCC4=C/C(=N/OCCN(C)C)CC[C@]4(C)C3CC[C@@]21C` (stereo not given in full), for which the growth is 62.2% in the assay on SR leukemia; 78.4% with RPMI-8226 leukemia; 104% with OVCAR-8 ovarian; 83.9% with OVCAR-5 ovarian; 88.5% in the assay with OVCAR-4 ovarian; 93.8% in the assay with SK-OV-3 ovarian. The growth was 48.9% with IGROV1 ovarian, 89.5% in the assay on OVCAR-3 ovarian, 83.8% in the assay with HS 578T breast and 89.6% in the assay on NCI/ADR-RES ovarian.
Turning to `CCCCCSB(SCCCCC)c1ccccc1`, the growth in the assay with SR leukemia is 98.5%; with RPMI-8226 leukemia it was 100%; in the assay with OVCAR-8 ovarian, 97%; in the assay on OVCAR-5 ovarian, 101%; in the assay on OVCAR-4 ovarian, 100%; in the assay on SK-OV-3 ovarian it was 104%. The growth in the assay on IGROV1 ovarian is 97.1%; in the assay on OVCAR-3 ovarian it was 109%; in the assay on HS 578T breast it was 109%; with NCI/ADR-RES ovarian it was 98.4%.
As to `Cc1cc2nc3c4ccccc4n(CCN(C)C)c3nc2cc1C`, the growth in the assay with SR leukemia is 4.17% (active); in the assay on RPMI-8226 leukemia, -19.7% (active); with OVCAR-8 ovarian, 6.84% (active); in the assay with OVCAR-5 ovarian it was 15.6%; in the assay with OVCAR-4 ovarian it was -1.33% (active); in the assay on SK-OV-3 ovarian, 13.3%. The growth in the assay on IGROV1 ovarian was 5.07% (active); with OVCAR-3 ovarian, 18%; with HS 578T breast it was 3.81% (active); in the assay with NCI/ADR-RES ovarian, 6.55% (active).
Consider `CCOC(=O)Nc1nc2ccc(SCC(C)C)cc2s1`, for which the growth was 12.5% with SR leukemia; 32.3% with RPMI-8226 leukemia; 49.1% with OVCAR-8 ovarian; 50.2% in the assay with OVCAR-5 ovarian; 95.3% in the assay with OVCAR-4 ovarian; 28.6% in the assay on SK-OV-3 ovarian. Moreover, the growth was 51.1% in the assay with IGROV1 ovarian, -16.4% (active) in the assay on OVCAR-3 ovarian, 30.3% with HS 578T breast and 14.1% in the assay on NCI/ADR-RES ovarian.
Take `COc1cc2ncnc(Nc3ccc(F)c(Cl)c3)c2cc1OCC(=O)N1CCN(c2ccc(F)cc2)CC1`: the growth in the assay on SR leukemia was 79%; in the assay with RPMI-8226 leukemia, 98.8%; with OVCAR-8 ovarian it was 107%; in the assay with OVCAR-5 ovarian it was 60.6%; in the assay on OVCAR-4 ovarian, 82%; with SK-OV-3 ovarian, 88.1%. Also, the growth with IGROV1 ovarian is 46.9%; in the assay with OVCAR-3 ovarian, 83.4%; with HS 578T breast it was 89.3%; in the assay with NCI/ADR-RES ovarian, 82.7%.
`COc1ccc(-c2ccc(=O)oc2C#Cc2cc(OC)c(OC)c(OC)c2)cc1O`: the growth in the assay on SR leukemia was 7.05% (active); with RPMI-8226 leukemia, 15.3%; in the assay with OVCAR-8 ovarian, 20%; in the assay with OVCAR-5 ovarian it was 46.2%; with OVCAR-4 ovarian, 58.6%; in the assay on SK-OV-3 ovarian it was 30.7%. Further, the growth in the assay with IGROV1 ovarian is 28.9%; in the assay on OVCAR-3 ovarian, -67.2% (active); in the assay on HS 578T breast, -8.91% (active); in the assay on NCI/ADR-RES ovarian, 16.4%.
With `CCNc1nc(-c2ccc(F)cc2)c(C#N)c(=O)n1C`, the growth in the assay on SR leukemia is 50.3%; in the assay with RPMI-8226 leukemia it was 91.8%; in the assay on OVCAR-8 ovarian, 73.8%; in the assay on OVCAR-5 ovarian, 56%; in the assay with OVCAR-4 ovarian, 55.2%; in the assay on SK-OV-3 ovarian, 55.9%. The growth was 54.1% in the assay on IGROV1 ovarian, 59.1% with OVCAR-3 ovarian, 37.5% in the assay on HS 578T breast and 67.1% with NCI/ADR-RES ovarian.
Turning to `Oc1c(Cl)cc(Cl)c2ccc(Cn3cc(-c4cccc(C(F)(F)F)c4)nn3)nc12`, the growth is -15.6% (active) in the assay on SR leukemia; 8.24% (active) in the assay with RPMI-8226 leukemia; 80% in the assay with OVCAR-8 ovarian; 94.5% with OVCAR-5 ovarian; 65.9% in the assay with OVCAR-4 ovarian; 107% with SK-OV-3 ovarian. Moreover, the growth in the assay on IGROV1 ovarian is 85.2%; in the assay on OVCAR-3 ovarian it was 15%; in the assay on HS 578T breast it was 74.9%; in the assay on NCI/ADR-RES ovarian, 104%.
Regarding `COC(=O)c1ccc2c(c1)c1c(C)c3ccncc3c(C)c1n2C`, the growth was -5.73% (active) in the assay on SR leukemia; 26.8% in the assay on RPMI-8226 leukemia; 28.8% in the assay on OVCAR-8 ovarian; 44.9% with OVCAR-5 ovarian; 22% in the assay with OVCAR-4 ovarian; 40% with SK-OV-3 ovarian. Moreover, the growth was 24% in the assay with IGROV1 ovarian, 39.5% with OVCAR-3 ovarian, 35.6% in the assay with HS 578T breast and 29.3% in the assay with NCI/ADR-RES ovarian.
In the case of `O=C(/C=C/c1ccc(Br)cc1)c1ccc(-n2cc(CN3CCN(c4cc5c(cc4F)c(=O)c(C(=O)O)cn5C4CC4)CC3)nn2)cc1`, the growth with SR leukemia is 16.6%; in the assay with RPMI-8226 leukemia, 34.2%; in the assay on OVCAR-8 ovarian it was 79%; in the assay on OVCAR-5 ovarian, 99.5%; with OVCAR-4 ovarian it was 91.4%; with SK-OV-3 ovarian, 78.4%. Further, the growth with IGROV1 ovarian is 74.2%; with OVCAR-3 ovarian, 95.9%; in the assay on HS 578T breast, 83.6%; in the assay with NCI/ADR-RES ovarian, 102%.
As to `C[C@H]1[C@H](C)CC[C@]2(C(=O)O)CC[C@]3(C)C(=CC[C@@H]4[C@@]5(C)C[C@@H](Cc6cn([C@@H]7O[C@H](CO)[C@@H](O)[C@H](O)[C@H]7O)nn6)[C@H](O)C(C)(C)[C@@H]5CC[C@]43C)[C@H]12`, the growth in the assay on SR leukemia was 105%; in the assay on RPMI-8226 leukemia it was 98.3%; with OVCAR-8 ovarian it was 97.8%; with OVCAR-5 ovarian, 97.2%; in the assay on OVCAR-4 ovarian, 91.7%; with SK-OV-3 ovarian it was 88.5%. The growth is 107% in the assay on IGROV1 ovarian, 107% with OVCAR-3 ovarian, 103% with HS 578T breast and 106% in the assay with NCI/ADR-RES ovarian.
